Records with an inconclusive call do not appear. Entries that show only a call come without a potency. Activity calls are given as the source filed them. Calls follow the shape of the dose curve; as a rule, active = well fitted cell-killing curve with a large enough effect in the repeat runs; inconclusive = weak or mixed curves, or effect the other way; inactive = flat fitted curve, though single readings scatter.
Assay: qHTS RealTime-Glo MT Cell Viability Assay in HepG2 cells - 0 hour (AID 1224889); also: nearly all actives have a fitted effect of over 50% in size
Settings: RealTime-Glo luminescence; series mostly up to 76.8 µM
Text: U.S. Tox21 Program National Center for Advancing Translational Sciences [NCATS] NIH Chemical Genomics Center [NCGC] U.S. Environmental Protection Agency [EPA] National Institutes of Environmental Health Sciences [NIEHS] National Toxicology Program [NTP] U.S. Food and Drug Administration [FDA] Tox21 Assay Overview: Measure of cell viability is critical in the cell-base assay. Analysis of cell viability is necessary for the characterization of cell responses to cytotoxic drugs and environmental stress. A RealTime-Glo MT Cell Viability Assay to monitor cell viability in real time of continues cell culture during 40 hours of compound treatment was used to screen Tox21 10K library compounds in HepG2 cells. The RealTime-Glo MT Cell Viability Assay is a nonlytic, homogeneous, bioluminescent method to measure cell viability in real time using a simple, plate-based method. The assay involves adding NanoLuc luciferase and a cell-permeant prosubstrate to cells in culture. Viable cells reduce the proprietary prosubstrate to generate a substrate for NanoLuc luciferase. This substrate diffuses from cells into the surrounding culture medium, where it is rapidly used by the NanoLuc Enzyme to produce a luminescent signal. The signal correlates with the number of viable cells, making the assay well suited for cytotoxicity studies.
Tox21 Assay Protocol Summary: The mixture of HepG2 cell suspension and reagents were dispensed at 600cells/6 ul/well in 1536-well tissue culture treated black solid bottom plates using a Multidrop dispenser. After the assay plates were incubated at a 37 C/5% CO2 incubator for 5 hours, 23 nL of compounds dissolved in DMSO, positive and negative controls was transferred to the assay plate by a pintool work station. The plates were incubated at 37 C for 40 hours. The luminescence intensity were measured at 0h, 8h, 16h, 24h, 32h and 40h time points using ViewLux plate reader during compound treatment.
For `COc1cc(N)c(Cl)cc1C(=O)NC1CCN(CCCOc2ccc(F)cc2)CC1OC` (stereo not given), the Potency was “inactive”.
In the case of `CC(C)=CC(=O)C=C(C)C`, the Potency is reported as “inactive”.
For `Cc1ccc(Cl)c(Nc2ccccc2C(=O)O)c1Cl`, the Potency was “inactive”.
With `C=CC(C)(CCC=C(C)C)OC(=O)CC(C)C` (stereo not given) the Potency was “inactive”.
In the case of `CC(C)c1nc(CN(C)C(=O)N[C@H](C(=O)N[C@@H](Cc2ccccc2)C[C@H](O)[C@H](Cc2ccccc2)NC(=O)OCc2cncs2)C(C)C)cs1`, the Potency is reported as “inactive”.
For `O=Cc1c2ccccc2c(Cl)c2ccccc12`, the Potency was “inactive”.
In the case of `CC=C(Cl)Cl`, the Potency is reported as “inactive”.
With `Cc1ccc(CO)cc1` the Potency was “inactive”.
For `CCCCCCCCCCCCCCN(CCO)CCO`, the Potency was “inactive”.
In the case of `CN(C)CCN1C(=O)c2ccccc2N(C)c2ccccc21`, the Potency is reported as “inactive”.
With `C1COC1` the Potency was “inactive”.
With `NC1[C@H]2CN(c3nc4c(cc3F)c(=O)c(C(=O)O)cn4-c3ccc(F)cc3F)C[C@@H]12` (stereo not given in full) the Potency was “inactive”.
In the case of `CC(CC1c2ccccc2CCc2ccccc21)CN(C)C` (stereo not given), the Potency is reported as “inactive”.
In the case of `OC(CCN1CCCC1)(c1ccccc1)C1CCCCC1` (stereo not given), the Potency is reported as “inactive”.
In the case of `N#CCc1ccc(Cl)cc1Cl`, the Potency is reported as “inactive”.
For `CCC(C)COC(C)=O` (stereo not given), the Potency was “inactive”.
In the case of `COc1ccccc1NC(=O)c1cc2ccccc2cc1O`, the Potency is reported as “inactive”.
For `O[C@@H]1CO[C@H]2[C@@H]1OC[C@@H]2O`, the Potency was “inactive”.
In the case of `C=C/C(C)=C/C/C=C(\C)CCC=C(C)C`, the Potency is reported as “inactive”.
For `O=C=Nc1cccc(C(F)(F)F)c1`, the Potency was “inactive”.
With `O=C=Nc1ccc(Cl)c(Cl)c1` the Potency was “inactive”.
With `CC(O)c1ccccc1` (stereo not given) the Potency was “inactive”.
In the case of `Cc1ccccc1S`, the Potency is reported as “inactive”.
In the case of `Cc1cscn1`, the Potency is reported as “inactive”.
With `CCCCCCCCN` the Potency was “inactive”.
With `CC(C)Nc1cccnc1N1CCN(C(=O)c2cc3cc(NS(C)(=O)=O)ccc3[nH]2)CC1` the Potency was 3.38 µM (active).
In the case of `COc1cc(C(=O)NC2CCN(C)CC2)ccc1Nc1ncc2c(n1)N(C1CCCC1)CC(F)(F)C(=O)N2C`, the Potency is reported as “inactive”.
For `Oc1cccc(Nc2ccccc2)c1`, the Potency was “inactive”.
In the case of `O=C(O)CCc1nc(-c2ccccc2)c(-c2ccccc2)o1`, the Potency is reported as “inactive”.
In the case of `CN1C(C(=O)Nc2ccccn2)=C(O)c2sccc2S1(=O)=O`, the Potency is reported as “inactive”.
For `C(=C\c1ccccc1)/c1ccccc1`, the Potency was “inactive”.
In the case of `CC(=O)OCC(=O)NCCCOc1cccc(CN2CCCCC2)c1`, the Potency is reported as “inactive”.
In the case of `CC(=O)Nc1ccc(C)cc1C`, the Potency is reported as “inactive”.
In the case of `CC(CCC(=O)O)C(=O)O` (stereo not given), the Potency is reported as “inactive”.
With `C[C@]1(Cn2ccnn2)[C@H](C(=O)O)N2C(=O)C[C@H]2S1(=O)=O` the Potency was “inactive”.
With `CC(=O)c1ccc([N+](=O)[O-])cc1` the Potency was “inactive”.
With `C[C@@]12CCC[C@H]1[C@@H]1CC[C@H]3C[C@@H](O)CC[C@]3(C)[C@H]1CC2` the Potency was “inactive”.
For `CCn1cc(C(=O)O)c(=O)c2cc(F)c(N3CCNCC3)cc21`, the Potency was “inactive”.
With `N#CCCN(CCO)CCO` the Potency was “inactive”.
For `CC/C=C1/OC(=O)c2ccccc21`, the Potency was “inactive”.
Potency is read from the fitted curve at half-maximal effect.
